Test results as given in PubChem BioAssay AID1159580 (chemical genetic matrix, 2015).
Among all 5,500 compounds or so, about 2,000 (36%) were called active. Inconclusive results (about 18%) are left out. Rule as the data show it: active = normalized growth mostly below about 0.91 (no sharp cut-off); inconclusive = no clear call, values can overlap the other calls; inactive = mostly above about 0.92. Some of the results follow.

Experiment: chemical genetic growth profiling, strain panel (AID 1159580);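 also: tested at 20 µM; growth read once vehicle control cultures reached saturation at 30 °C; 1 = growth at the plate median or of vehicle wells; lower values mean less growth of the strain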
Details: S. cerevisiae deletion strains, growth OD
[1] = locus YHR030C, strain SLT2, stronger effect = lower value

Measured: normalized growth

O=P1(NCCCl)OCCCN1CCCl (configuration not stated)
inactive: locus YAL021C, strain ccr4, stronger effect = lower value 0.964 | locus YAL026C, strain drs2, stronger effect = lower value 0.991 | locus YAL030W, strain snc1, stronger effect = lower value 0.992 | locus YBL061C, strain skt5, stronger effect = lower value 0.993 | locus YBR009C, strain hhf1, stronger effect = lower value 1.01 | locus YBR023C, strain chs3, stronger effect = lower value 0.987 | locus YBR171W, strain sec66, stronger effect = lower value 0.98 | locus YBR231C, strain swc5, stronger effect = lower value 1 | locus YBR279W, strain paf1, stronger effect = lower value 0.997 | locus YCL011C, strain gbp2, stronger effect = lower value 0.975 | locus YCL016C, strain dcc1, stronger effect = lower value 0.992 | locus YCL061C, strain MRC1, stronger effect = lower value 0.987 | locus YCL069W, strain vba3, stronger effect = lower value 0.989 | locus YCR088W, strain abp1, stronger effect = lower value 0.971 | locus YDL005C, strain med2, stronger effect = lower value 0.995 | locus YDL040C, strain nat1, stronger effect = lower value 0.987 | locus YDR001C, strain nth1, stronger effect = lower value 0.985 | locus YDR069C, strain doa4, stronger effect = lower value 0.995 | locus YDR137W, strain rgp1, stronger effect = lower value 0.988 | locus YDR159W, strain sac3, stronger effect = lower value 0.982 | locus YDR195W, strain ref2 0.985 | locus YDR297W, strain sur2, stronger effect = lower value 0.99 | locus YDR334W, strain swr1, stronger effect = lower value 0.969 | locus YDR335W, strain msn5, stronger effect = lower value 0.976 | locus YDR392W, strain spt3, stronger effect = lower value 1.01 | locus YEL003W, strain gim4, stronger effect = lower value 0.983 | locus YEL037C, strain rad23, stronger effect = lower value 0.95 | locus YEL061C, strain CIN8 (second series), stronger effect = lower value 0.977 | locus YER015W, strain faa2, stronger effect = lower value 0.99 | locus YER016W, strain bim1, stronger effect = lower value 0.986 | locus YER111C, strain swi4, stronger effect = lower value 1 | locus YER155C, strain BEM2 (second series), stronger effect = lower value 1.01 | locus YFR010W, strain ubp6, stronger effect = lower value 0.96 | locus YGL167C, strain pmr1, stronger effect = lower value 0.992 | locus YGL173C, strain kem1, stronger effect = lower value 0.984 | locus YGL227W, strain vid30, stronger effect = lower value 0.993 | locus YGL240W, strain doc1, stronger effect = lower value 1.02 | locus YGL253W, strain hxk2, stronger effect = lower value 0.986 | locus YHR013C, strain ard1, stronger effect = lower value 0.996 | locus YHR027C, strain rpn1, stronger effect = lower value 0.981 | [1] 0.967 | locus YHR079C, strain IRE1, stronger effect = lower value 0.971 | locus YHR142W, strain chs7, stronger effect = lower value 0.943 | locus YJL092W, strain hpr5, stronger effect = lower value 0.975 | locus YJL095W, strain BCK1 (second series), stronger effect = lower value 0.995 | locus YJL095W, strain BCK1, stronger effect = lower value 0.989 | locus YJL115W, strain asf1, stronger effect = lower value 0.971 | locus YJL129C, strain trk1, stronger effect = lower value 0.97 | locus YJL154C, strain vps35, stronger effect = lower value 0.992 | locus YJL164C, strain tpk1, stronger effect = lower value 0.979 | locus YJL166W, strain qcr8, stronger effect = lower value 0.998 | locus YJL187C, strain SWE1, stronger effect = lower value 0.99 | locus YJR066W, strain TOR1, stronger effect = lower value 0.921 | locus YKL160W, strain elf1, stronger effect = lower value 0.986 | locus YKR026C, strain gcn3, stronger effect = lower value 0.971 | locus YKR091W, strain srl3, stronger effect = lower value 0.99 | locus YLL001W, strain dnm1, stronger effect = lower value 0.968 | locus YLL026W, stronger effect = lower value 1 | locus YLL041C, strain sdh2, stronger effect = lower value 0.987 | locus YLR027C, strain aat2, stronger effect = lower value 0.988 | locus YLR113W, strain HOG1, stronger effect = lower value 1 | locus YLR221C, strain rsa3, stronger effect = lower value 0.981 | locus YLR258W, strain gsy2, stronger effect = lower value 0.996 | locus YLR262C, strain YPT6 (second series), stronger effect = lower value 1.01 | locus YLR320W, strain mms22, stronger effect = lower value 1.01 | locus YLR342W, strain FKS1, stronger effect = lower value 0.99 | locus YLR357W, strain rsc2, stronger effect = lower value 0.991 | locus YLR370C, strain arc18, stronger effect = lower value 0.986 | locus YLR384C, strain iki3, stronger effect = lower value 0.981 | locus YML120C, strain ndi1, stronger effect = lower value 0.968 | locus YMR058W, strain fet3, stronger effect = lower value 0.982 | locus YMR125W, strain sto1, stronger effect = lower value 0.992 | locus YMR129W, stronger effect = lower value 0.983 | locus YMR205C, strain PFK2, stronger effect = lower value 1.01 | locus YMR231W, strain pep5, stronger effect = lower value 0.992 | locus YNL071W, strain lat1, stronger effect = lower value 0.996 | locus YNL183C, strain NPR1, stronger effect = lower value 0.93 | locus YNL209W, strain ssb2, stronger effect = lower value 0.991 | locus YNL248C, strain rpa49, stronger effect = lower value 0.946 | locus YNL322C, strain KRE1 (second series), stronger effect = lower value 0.986 | locus YNR049C, strain mso1, stronger effect = lower value 0.985 | locus YOR001W, strain rrp6, stronger effect = lower value 0.973 | locus YOR070C, strain gyp1, stronger effect = lower value 0.993 | locus YOR080W, strain dia2, stronger effect = lower value 0.987 | locus YOR083W, strain WHI5, stronger effect = lower value 0.981 | locus YOR106W, strain vam3, stronger effect = lower value 0.982 | locus YOR231W, strain MKK1, stronger effect = lower value 0.968 | locus YOR265W, strain rbl2, stronger effect = lower value 0.99 | locus YOR270C, strain vph1, stronger effect = lower value 0.922 | locus YOR290C, strain snf2, stronger effect = lower value 0.994 | locus YPL051W, strain arl3, stronger effect = lower value 0.999 | locus YPL078C, strain atp4, stronger effect = lower value 0.978 | locus YPL106C, strain sse1, stronger effect = lower value 0.997 | locus YPL240C, strain hsp82, stronger effect = lower value 0.986 | locus YPL256C, strain CLN2, stronger effect = lower value 0.95

Cc1ccc(-c2nn[nH]n2)cc1Cl
inactive: locus YAL013W, strain DEP1, stronger effect = lower value 0.965 | locus YBR229C, strain ROT2, stronger effect = lower value 0.963 | locus YDL101C, strain DUN1, stronger effect = lower value 0.985 | locus YDL134C, strain PPH21, stronger effect = lower value 0.997 | locus YDR150W, strain NUM1, stronger effect = lower value 0.935 | locus YEL061C, strain CIN8, stronger effect = lower value 0.983 | locus YGR078C, strain PAC10, stronger effect = lower value 0.967 | locus YGR229C, strain SMI1, stronger effect = lower value 0.984 | [1] 1 | locus YHR087W, strain rtc3, stronger effect = lower value 0.975 | locus YJR043C, strain POL32, stronger effect = lower value 0.932 | locus YJR075W, strain HOC1, stronger effect = lower value 0.966 | locus YLR039C, strain RIC1, stronger effect = lower value 1 | locus YLR058C, strain SHM2 (second series), stronger effect = lower value 0.962 | locus YLR085C, strain ARP6, stronger effect = lower value 1 | locus YLR262C, strain YPT6, stronger effect = lower value 1 | locus YML094W, strain GIM5, stronger effect = lower value 1 | locus YMR219W, strain ESC1, stronger effect = lower value 0.97 | locus YMR263W, strain SAP30, stronger effect = lower value 0.933 | locus YNL153C, strain GIM3, stronger effect = lower value 0.969 | locus YNL298W, strain CLA4 (second series), stronger effect = lower value 1.02 | locus YNL322C, strain KRE1, stronger effect = lower value 0.947 | locus YNR030W, strain Alg12, stronger effect = lower value 1 | locus YOL006C, strain TOP1, stronger effect = lower value 1.07 | locus YPL055C, strain LGE1, stronger effect = lower value 0.944 | locus YPL241C, strain CIN2, stronger effect = lower value 1.12 | locus YPR135W, strain CTF4, stronger effect = lower value 1.03
